Test results published in article PMC4336329 (PLoS ONE, 2015).
The campaign covered roughly 310,000 compounds. About 14,000 (4.5%) showed an effect of 50% or more. The effect is printed as a negative number. For the sample, strong results were picked, then their nearest neighbours and some compounds at random.
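Further: peak tail current of the secondary pulse compared with the same well before compound.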

What follows are compounds tested against human ether-à-go-go-related gene (hERG) potassium channel (human, UniProt Q12809) (assay: primary screen, population patch clamp on CHO cells stably expressing hERG; higher = less effect of the substance).
human ether-à-go-go-related gene (hERG) potassium channel, sequence (Q12809 whole entry, looked up): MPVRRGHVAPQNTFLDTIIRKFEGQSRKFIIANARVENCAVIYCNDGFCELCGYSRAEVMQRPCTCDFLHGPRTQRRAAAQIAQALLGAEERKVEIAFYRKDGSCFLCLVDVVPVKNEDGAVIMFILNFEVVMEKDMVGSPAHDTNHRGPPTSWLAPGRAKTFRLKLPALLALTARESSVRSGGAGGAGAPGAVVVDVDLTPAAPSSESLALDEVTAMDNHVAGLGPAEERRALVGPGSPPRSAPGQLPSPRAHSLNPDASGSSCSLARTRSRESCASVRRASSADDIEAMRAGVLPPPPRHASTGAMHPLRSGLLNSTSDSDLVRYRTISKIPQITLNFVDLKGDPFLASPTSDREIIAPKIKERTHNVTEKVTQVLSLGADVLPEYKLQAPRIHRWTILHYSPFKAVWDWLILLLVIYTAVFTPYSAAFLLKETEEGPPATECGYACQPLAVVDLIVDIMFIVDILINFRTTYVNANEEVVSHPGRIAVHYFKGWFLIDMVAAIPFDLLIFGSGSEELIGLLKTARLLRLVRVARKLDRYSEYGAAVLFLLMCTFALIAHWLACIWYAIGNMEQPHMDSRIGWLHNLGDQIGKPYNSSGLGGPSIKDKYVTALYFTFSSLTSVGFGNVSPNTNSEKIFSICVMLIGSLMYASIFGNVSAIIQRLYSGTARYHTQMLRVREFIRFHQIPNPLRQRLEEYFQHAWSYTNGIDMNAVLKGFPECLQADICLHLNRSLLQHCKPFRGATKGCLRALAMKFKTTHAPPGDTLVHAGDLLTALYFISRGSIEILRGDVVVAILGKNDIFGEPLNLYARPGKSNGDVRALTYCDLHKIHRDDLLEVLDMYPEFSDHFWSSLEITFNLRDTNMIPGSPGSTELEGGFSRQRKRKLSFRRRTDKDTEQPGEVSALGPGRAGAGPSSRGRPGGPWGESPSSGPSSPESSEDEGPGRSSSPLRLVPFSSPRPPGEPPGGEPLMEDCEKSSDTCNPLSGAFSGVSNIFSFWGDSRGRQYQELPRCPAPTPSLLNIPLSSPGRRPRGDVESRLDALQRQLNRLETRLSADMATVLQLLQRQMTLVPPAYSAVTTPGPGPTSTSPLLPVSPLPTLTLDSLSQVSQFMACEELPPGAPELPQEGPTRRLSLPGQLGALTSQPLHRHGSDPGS
In the case of `O=C(Nc1c2c(nn1-c1ccc(Cl)cc1)CS(=O)(=O)C2)C1CC1`, the “hERG current change (%, negative = inhibition) at 10uM” value is reported as -26.8%.
`COC1CCN(C(=O)c2ccc(OC3CCN(CCc4ccccc4)CC3)cc2)CC1` was tested, and the “hERG current change (%, negative = inhibition) at 10uM” value was -29.8%.
`Nc1nonc1-n1nncc1-c1ccccc1` was tested, and the “hERG current change (%, negative = inhibition) at 10uM” value was 1.98%.
In the case of `Cc1cc(C)cc(OCCNC(=O)CCc2ccccc2)c1`, the “hERG current change (%, negative = inhibition) at 10uM” value is reported as 4.83%.
With `CCN(CC)S(=O)(=O)c1ccc2nc(CCl)[nH]c2c1` the “hERG current change (%, negative = inhibition) at 10uM” value was -16.7%.
`O=C(CN1CCN(S(=O)(=O)c2ccc(F)cc2)CC1)Nc1ccc(F)cc1F` was tested, and the “hERG current change (%, negative = inhibition) at 10uM” value was -60.3%.
For `CC(C)c1ccc(-c2c(NCCc3ccccc3)c(=O)c2=O)cc1`, the “hERG current change (%, negative = inhibition) at 10uM” value was 22.1%.
With `COc1ccc(N2CCN(CCCNC(=O)CN3CCN(Cc4ccccc4C)C3=O)CC2)cc1` the “hERG current change (%, negative = inhibition) at 10uM” value was -46.5%.
`CCOc1ccccc1N(C(=O)c1snc(C(N)=O)c1N)C(C(=O)NCCC(C)C)c1ccco1` (stereo not drawn) was tested, and the “hERG current change (%, negative = inhibition) at 10uM” value was -22.2%.
For `CN(C)CCCNC(=O)c1cc(C(=O)c2c(Cl)cccc2Cl)c[nH]1`, the “hERG current change (%, negative = inhibition) at 10uM” value was -9.62%.
`O=C(N[C@@H](Cc1ccccc1)C(=O)NC1CCCCC1)c1ccco1` was tested, and the “hERG current change (%, negative = inhibition) at 10uM” value was 6%.
With `Cc1ccc(N2CCN(C(=O)c3nn(C)c4c3CS(=O)(=O)c3ccccc3-4)CC2)c(C)c1` the “hERG current change (%, negative = inhibition) at 10uM” value was -3%.
In the case of `COCCCNC(=O)CC(NS(=O)(=O)c1ccc(Cl)cc1)c1ccc(OC)cc1` (stereo not drawn), the “hERG current change (%, negative = inhibition) at 10uM” value is reported as -0.0404%.
For `Clc1ccc(Cn2c(-c3cccnc3Cl)nc3ccccc32)cc1`, the “hERG current change (%, negative = inhibition) at 10uM” value was -70.7%.
For `O=C(CN1CCN(Cc2ccccc2)CC1)NC(c1ccccc1)c1ccccc1.O=C(O)C(=O)O`, the “hERG current change (%, negative = inhibition) at 10uM” value was -59.8%.
In the case of `CCCCCc1cc(=O)oc2c(C(CCN3CCCCC3)c3cc(OC)c(OC)c(OC)c3)c(OC)cc(OC)c12` (stereo not drawn), the “hERG current change (%, negative = inhibition) at 10uM” value is reported as -74.6%.
`O=C(/C=C/c1ccccc1)C1C(=O)c2ccccc2C1=O` was tested, and the “hERG current change (%, negative = inhibition) at 10uM” value was -0.201%.
With `Oc1ccc(N2CCN(Cc3ccc(OCCCN4CCCCC4)cc3)CC2)cc1` the “hERG current change (%, negative = inhibition) at 10uM” value was 5.11%.
`CCOC(=O)C1CCN(CC(C)(C)NS(=O)(=O)c2ccccc2)CC1` was tested, and the “hERG current change (%, negative = inhibition) at 10uM” value was 11.5%.
With `Cc1ccc(OS(=O)Nc2cccc3nccnc23)cc1` (stereo not drawn) the “hERG current change (%, negative = inhibition) at 10uM” value was -18.6%.
With `C=CCn1cc(C(=O)OCC)c(=O)c2ccc(F)cc21` the “hERG current change (%, negative = inhibition) at 10uM” value was 5.56%.
In the case of `CN(CC(=O)Nc1ccccc1Cl)CC(=O)Nc1sc2c(c1C(N)=O)CCC2`, the “hERG current change (%, negative = inhibition) at 10uM” value is reported as -66.2%.
In the case of `CC1CCCN(C(=O)COc2ccc(-c3ccccc3)cc2)C1` (stereo not drawn), the “hERG current change (%, negative = inhibition) at 10uM” value is reported as -35.5%.
With `O=C(Nc1sc2c(c1C(=O)O)CCCC2)c1ccccc1Cl` the “hERG current change (%, negative = inhibition) at 10uM” value was 11.9%.
With `CCOC(=O)C(Sc1nnc2c3ccccc3n(CC)c2n1)C(=O)OCC` the “hERG current change (%, negative = inhibition) at 10uM” value was -28.7%.
For `Cc1ccc2[nH]c3c(c2c1)SC(C)(C)CC3=O`, the “hERG current change (%, negative = inhibition) at 10uM” value was 3.75%.
For `O=C1OCCC1Sc1nc2ccccc2n1Cc1ccccc1` (stereo not drawn), the “hERG current change (%, negative = inhibition) at 10uM” value was -46.3%.
